Experiment [1] has as its target T1, Ephrin type-A receptor 3 (Homo sapiens) (UniProt P29320).
T1 sequence (whole entry): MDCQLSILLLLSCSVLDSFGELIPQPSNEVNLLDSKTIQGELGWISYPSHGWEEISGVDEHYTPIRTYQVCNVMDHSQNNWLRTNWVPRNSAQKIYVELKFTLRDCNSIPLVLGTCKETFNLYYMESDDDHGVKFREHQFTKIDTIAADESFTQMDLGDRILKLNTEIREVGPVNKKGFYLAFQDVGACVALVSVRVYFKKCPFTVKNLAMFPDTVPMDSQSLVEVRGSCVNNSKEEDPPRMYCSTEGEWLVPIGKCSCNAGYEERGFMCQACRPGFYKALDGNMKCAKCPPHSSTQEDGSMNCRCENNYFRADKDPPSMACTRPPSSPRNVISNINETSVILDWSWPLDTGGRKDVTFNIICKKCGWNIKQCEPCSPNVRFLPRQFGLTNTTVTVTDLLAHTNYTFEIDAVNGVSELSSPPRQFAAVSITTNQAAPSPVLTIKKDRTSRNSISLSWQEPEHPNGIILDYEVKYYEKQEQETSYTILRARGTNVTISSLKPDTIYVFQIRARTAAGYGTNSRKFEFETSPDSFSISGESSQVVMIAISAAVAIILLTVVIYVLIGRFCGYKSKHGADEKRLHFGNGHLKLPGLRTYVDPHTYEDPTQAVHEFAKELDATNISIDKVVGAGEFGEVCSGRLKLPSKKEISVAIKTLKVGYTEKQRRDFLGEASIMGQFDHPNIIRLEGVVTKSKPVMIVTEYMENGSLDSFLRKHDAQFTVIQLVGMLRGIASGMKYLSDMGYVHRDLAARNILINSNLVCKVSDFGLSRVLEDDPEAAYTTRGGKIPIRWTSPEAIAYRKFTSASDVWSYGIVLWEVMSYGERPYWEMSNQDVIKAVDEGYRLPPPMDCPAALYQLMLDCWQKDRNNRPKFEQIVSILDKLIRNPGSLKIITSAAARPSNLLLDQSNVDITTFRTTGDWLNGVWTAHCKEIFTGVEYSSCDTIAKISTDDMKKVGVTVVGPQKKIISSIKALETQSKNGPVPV
The following applies: at 10 µM.

In experiment [2] the target is Ephrin type-A receptor 4 (Homo sapiens) (UniProt P54764). The following applies: at 1 µM.
Experiment [3] has the same target. The following applies: at 10 µM.
The target of experiment [4] is Ephrin type-A receptor 5 (Homo sapiens) (UniProt P54756). The following applies: at 1 µM.
The target is the same in experiment [5]. The following applies: at 10 µM.
In experiment [6] the target is Ephrin type-A receptor 7 (Homo sapiens) (UniProt Q15375). The following applies: at 1 µM.
The target is the same in experiment [7]. The following applies: at 10 µM.
Experiment [8] addresses T2, Ephrin type-A receptor 8 (Homo sapiens) (UniProt P29322).
T2 sequence (whole entry): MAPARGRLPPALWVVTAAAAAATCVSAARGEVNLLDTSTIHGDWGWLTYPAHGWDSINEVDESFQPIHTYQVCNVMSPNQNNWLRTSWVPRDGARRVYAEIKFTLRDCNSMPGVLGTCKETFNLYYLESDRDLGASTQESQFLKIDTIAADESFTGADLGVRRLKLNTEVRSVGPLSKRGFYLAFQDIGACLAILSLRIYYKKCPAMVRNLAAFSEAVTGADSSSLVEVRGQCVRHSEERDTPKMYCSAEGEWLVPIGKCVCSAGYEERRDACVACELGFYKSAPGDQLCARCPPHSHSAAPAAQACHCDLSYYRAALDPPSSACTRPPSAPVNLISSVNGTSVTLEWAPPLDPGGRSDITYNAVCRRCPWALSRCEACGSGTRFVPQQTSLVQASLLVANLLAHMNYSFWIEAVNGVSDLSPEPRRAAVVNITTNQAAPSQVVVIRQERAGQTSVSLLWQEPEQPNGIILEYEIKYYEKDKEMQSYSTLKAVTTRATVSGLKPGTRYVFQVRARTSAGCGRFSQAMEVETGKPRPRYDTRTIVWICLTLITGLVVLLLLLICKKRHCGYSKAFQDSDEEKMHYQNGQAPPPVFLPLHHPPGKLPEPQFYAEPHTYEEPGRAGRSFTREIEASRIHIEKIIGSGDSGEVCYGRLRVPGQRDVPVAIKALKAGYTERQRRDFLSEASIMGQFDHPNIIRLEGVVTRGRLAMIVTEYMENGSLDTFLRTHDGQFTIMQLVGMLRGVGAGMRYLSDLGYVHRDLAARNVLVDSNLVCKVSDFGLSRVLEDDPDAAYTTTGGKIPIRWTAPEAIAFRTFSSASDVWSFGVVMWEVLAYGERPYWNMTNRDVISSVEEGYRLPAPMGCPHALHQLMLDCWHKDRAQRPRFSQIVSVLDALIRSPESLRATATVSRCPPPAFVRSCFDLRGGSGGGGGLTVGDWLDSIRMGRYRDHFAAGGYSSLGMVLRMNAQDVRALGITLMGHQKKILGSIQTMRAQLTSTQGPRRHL
As to conditions: at 1 µM.

Experiment [9] deals with T2, Ephrin type-A receptor 8 (Homo sapiens). The following applies: at 10 µM.
The target of experiment [10] is T3, Ephrin type-B receptor 1 (Homo sapiens) (UniProt P54762).
T3 sequence (whole entry): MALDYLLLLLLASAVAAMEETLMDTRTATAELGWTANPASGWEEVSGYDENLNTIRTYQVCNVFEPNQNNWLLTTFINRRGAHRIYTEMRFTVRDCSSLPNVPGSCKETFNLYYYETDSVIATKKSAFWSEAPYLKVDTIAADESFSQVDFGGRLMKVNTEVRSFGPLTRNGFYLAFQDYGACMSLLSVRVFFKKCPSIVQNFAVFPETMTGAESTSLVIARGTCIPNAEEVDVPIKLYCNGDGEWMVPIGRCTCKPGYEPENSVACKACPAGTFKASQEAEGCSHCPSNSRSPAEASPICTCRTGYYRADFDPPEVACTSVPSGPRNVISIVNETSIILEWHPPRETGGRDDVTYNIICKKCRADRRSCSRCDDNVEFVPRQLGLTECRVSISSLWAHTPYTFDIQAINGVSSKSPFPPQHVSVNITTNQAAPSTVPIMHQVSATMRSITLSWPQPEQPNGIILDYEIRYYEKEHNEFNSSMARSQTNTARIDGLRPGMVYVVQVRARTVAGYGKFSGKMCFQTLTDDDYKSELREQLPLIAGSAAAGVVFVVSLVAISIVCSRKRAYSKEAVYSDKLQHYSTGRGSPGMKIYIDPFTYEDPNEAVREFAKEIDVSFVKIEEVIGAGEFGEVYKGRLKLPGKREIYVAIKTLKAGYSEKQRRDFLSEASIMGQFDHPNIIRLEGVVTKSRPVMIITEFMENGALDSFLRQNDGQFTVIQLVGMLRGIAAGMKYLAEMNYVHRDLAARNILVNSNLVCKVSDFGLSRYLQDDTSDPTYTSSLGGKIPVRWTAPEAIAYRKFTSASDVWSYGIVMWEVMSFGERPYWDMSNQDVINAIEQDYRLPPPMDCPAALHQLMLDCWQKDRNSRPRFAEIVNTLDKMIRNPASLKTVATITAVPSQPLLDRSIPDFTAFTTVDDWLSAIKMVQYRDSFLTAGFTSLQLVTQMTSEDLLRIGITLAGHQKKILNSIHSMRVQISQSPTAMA
As to conditions: at 1 µM.

Chain of Ephrin type-A receptor 7 (Homo sapiens) (Q15375 28-998 limits assumed): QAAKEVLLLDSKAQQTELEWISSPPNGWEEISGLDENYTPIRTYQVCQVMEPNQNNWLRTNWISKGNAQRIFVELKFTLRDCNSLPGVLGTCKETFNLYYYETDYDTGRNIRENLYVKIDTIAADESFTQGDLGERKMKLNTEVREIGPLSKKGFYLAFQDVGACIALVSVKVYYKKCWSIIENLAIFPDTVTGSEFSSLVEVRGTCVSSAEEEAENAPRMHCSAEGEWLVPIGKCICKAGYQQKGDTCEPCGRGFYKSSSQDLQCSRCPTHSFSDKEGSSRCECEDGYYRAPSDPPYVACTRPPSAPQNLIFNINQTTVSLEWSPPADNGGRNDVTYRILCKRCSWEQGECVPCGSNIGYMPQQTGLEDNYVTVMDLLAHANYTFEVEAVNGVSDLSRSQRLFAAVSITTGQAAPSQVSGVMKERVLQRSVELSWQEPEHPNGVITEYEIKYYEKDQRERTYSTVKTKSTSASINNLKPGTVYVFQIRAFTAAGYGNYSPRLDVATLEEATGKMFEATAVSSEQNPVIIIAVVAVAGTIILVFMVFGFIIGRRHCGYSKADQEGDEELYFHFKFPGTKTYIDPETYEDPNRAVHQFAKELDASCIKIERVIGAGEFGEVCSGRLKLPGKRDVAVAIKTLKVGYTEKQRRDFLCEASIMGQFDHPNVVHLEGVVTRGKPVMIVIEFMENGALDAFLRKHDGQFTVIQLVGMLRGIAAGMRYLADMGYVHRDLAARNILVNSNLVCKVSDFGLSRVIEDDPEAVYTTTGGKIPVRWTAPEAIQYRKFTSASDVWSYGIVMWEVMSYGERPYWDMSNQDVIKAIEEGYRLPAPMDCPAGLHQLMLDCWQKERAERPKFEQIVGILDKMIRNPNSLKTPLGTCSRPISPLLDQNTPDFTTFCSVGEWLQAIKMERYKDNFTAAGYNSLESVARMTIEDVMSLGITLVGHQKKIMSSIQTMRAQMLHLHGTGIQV
Chain of Ephrin type-A receptor 5 (Homo sapiens) (P54756 whole entry): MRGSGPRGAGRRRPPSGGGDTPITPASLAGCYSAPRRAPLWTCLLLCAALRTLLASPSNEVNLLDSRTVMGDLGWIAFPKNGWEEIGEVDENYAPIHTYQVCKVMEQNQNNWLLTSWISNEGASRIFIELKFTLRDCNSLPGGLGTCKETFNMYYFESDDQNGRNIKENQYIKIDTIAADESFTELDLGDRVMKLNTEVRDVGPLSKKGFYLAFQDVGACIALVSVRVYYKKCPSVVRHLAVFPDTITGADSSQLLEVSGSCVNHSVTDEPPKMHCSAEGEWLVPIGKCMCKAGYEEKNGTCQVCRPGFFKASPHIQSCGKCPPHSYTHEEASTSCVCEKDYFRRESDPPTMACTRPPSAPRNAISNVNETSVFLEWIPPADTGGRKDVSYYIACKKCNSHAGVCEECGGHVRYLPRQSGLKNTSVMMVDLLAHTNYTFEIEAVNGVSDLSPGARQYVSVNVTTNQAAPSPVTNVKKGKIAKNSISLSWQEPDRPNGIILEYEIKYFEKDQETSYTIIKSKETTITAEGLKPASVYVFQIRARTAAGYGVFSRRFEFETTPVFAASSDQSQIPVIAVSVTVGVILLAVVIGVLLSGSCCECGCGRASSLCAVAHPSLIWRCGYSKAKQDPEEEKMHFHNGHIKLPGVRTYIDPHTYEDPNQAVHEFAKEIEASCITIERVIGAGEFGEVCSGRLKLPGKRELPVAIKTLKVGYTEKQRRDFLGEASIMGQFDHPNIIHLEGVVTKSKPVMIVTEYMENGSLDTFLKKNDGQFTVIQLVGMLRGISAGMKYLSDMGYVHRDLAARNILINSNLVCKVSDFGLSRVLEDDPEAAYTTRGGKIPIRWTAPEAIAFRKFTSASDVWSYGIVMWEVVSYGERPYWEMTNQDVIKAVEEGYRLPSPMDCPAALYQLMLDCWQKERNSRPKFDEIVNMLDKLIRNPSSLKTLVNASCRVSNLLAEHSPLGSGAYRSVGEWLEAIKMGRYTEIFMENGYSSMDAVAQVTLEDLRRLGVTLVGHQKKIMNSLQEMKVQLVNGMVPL
Chain of Ephrin type-A receptor 4 (Homo sapiens) (P54764 whole entry): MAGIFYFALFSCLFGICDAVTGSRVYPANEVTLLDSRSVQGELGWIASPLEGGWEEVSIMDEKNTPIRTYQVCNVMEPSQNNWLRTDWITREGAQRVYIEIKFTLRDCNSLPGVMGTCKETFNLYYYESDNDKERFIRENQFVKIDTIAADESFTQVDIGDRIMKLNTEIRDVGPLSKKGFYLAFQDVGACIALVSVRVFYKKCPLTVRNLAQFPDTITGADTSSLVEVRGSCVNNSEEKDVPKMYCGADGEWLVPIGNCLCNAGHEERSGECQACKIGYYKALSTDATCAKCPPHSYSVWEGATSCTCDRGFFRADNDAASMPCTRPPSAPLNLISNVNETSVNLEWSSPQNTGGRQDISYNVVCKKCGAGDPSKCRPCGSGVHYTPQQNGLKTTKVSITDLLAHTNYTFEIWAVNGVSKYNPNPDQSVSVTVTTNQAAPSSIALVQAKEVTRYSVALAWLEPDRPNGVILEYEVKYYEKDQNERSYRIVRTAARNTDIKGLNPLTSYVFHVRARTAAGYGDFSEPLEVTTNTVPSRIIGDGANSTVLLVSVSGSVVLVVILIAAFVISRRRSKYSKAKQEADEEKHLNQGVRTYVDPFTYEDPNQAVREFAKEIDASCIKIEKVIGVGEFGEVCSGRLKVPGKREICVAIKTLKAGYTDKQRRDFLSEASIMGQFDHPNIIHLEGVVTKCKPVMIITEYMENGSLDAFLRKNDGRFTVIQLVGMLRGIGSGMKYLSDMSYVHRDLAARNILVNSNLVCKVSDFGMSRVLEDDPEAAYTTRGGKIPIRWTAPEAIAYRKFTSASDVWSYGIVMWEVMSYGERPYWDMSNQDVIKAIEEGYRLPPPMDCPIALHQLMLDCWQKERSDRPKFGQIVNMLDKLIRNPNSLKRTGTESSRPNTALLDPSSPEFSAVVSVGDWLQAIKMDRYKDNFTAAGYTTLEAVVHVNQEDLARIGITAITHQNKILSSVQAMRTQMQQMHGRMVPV

On to `Oc1ccc(Nc2nc(-c3ccc(Cl)cc3)cs2)cc1`, for which the residual activity (as a rule, the signal under treatment as a percentage of the control signal) came to 111% in experiment [1]; 113% in experiment [2]; 103% in [3]; 112% in experiment [4]; 86% in [5]; 105% in [6]. In addition, the residual activity worked out at 102% in experiment [7], 99% in [8], 96% in [9] and 108% in experiment [10].

The record behind these values is ChEMBL document CHEMBL2218924, “A broad activity screen in support of a chemogenomic map for kinase signalling research and drug discovery” (Biochem J, 2013).
